Bioassay records from PubChem.
Most compounds without a hit are left out; they make up all but 4.6% or so of the library.
LASV entry inh: Lassa virus entry inhibition. Lassa virus pseudotype entry inhibition, cell reporter. Potency, µM (top dose mostly 37.9 µM), for inactives: at the top dose activity change, negative = inhibition, actives largely listed as inhibitors. 300,000 tested, 1.2% active. AID 540256; calls by dose curve; tested in HEK293 cells; also: nearly all actives have a fitted effect of over 50% in size
HCV inhibitor: blocks hepatitis C virus; Potency, µM (doses to about 41.8 µM), for inactives: at the top dose activity change, negative = inhibition, hits mostly inhibitors; 340,000 tested, 3.4% active; Huh7.5.1 HCVcc-Cre infection, luciferase reporter, 44 h; AID 651820; active = well fitted inhibition curve with a large enough effect; inconclusive = small, poorly fitted or top-dose-only effect, or another doubt; inactive = no such curve, though single readings can be large or run the other way
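Whole-lifecycle infectious HCVcc-Cre system; cells 1,000/well, compound then virus (~0.5 moi) added 4 h after plating, 44 h culture. Luciferase read 15 sec following 15 min substrate incubation, room temp.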
Vaccinia mCherry: inhibitors of vaccinia virus infection (mCherry reporter signal); Potency, µM (highest dose often 36.5 µM), for the others: at the top dose activity change, negative = inhibition, actives largely listed as inhibitors; 310,000 tested, 0.63% active; AID 720579; Vaccinia virus mCherry reporter infection, fluorescence; calls by dose curve; tested in A549 cells; also: nearly all actives have a fitted effect of over 35% in size
Vaccinia Venus: inhibitors of vaccinia virus (Venus reporter); Vaccinia virus Venus reporter expression, fluorescence; Potency, µM (series often up to 36.5 µM), for inactives: top-dose activity change, negative = inhibition, most hits filed as inhibitors; 330,000 tested, 0.46% active; calls by dose curve; tested in A549 cells; also: nearly all actives have a fitted effect of over 30% in size
MARV entry inh: inhibitors of Marburg virus binding or cell entry. Marburg virus pseudotyped entry inhibition, cell reporter. Potency, µM (series often up to 37.8 µM), without a hit: at the top dose activity change, negative = inhibition, actives largely listed as inhibitors. 300,000 tested, 1.8% active; calls by dose curve; tested in HEK293 cells
An asterisk follows results filed as active; i = inactive; ? = inconclusive; . = not tested or not shown; [ ] = dose if it differs, or a comment. % is scaled to controls: 0 for no effect and ±100 for the full control effect; potency is read from the fitted curve at half-maximal effect.

SMILES | LASV entry inh | HCV inhibitor | Vaccinia mCherry | Vaccinia Venus | MARV entry inh
O=C(COc1ccccc1C(=O)Nc1ccccc1)Nc1ccc2ccccc2c1 | . | . | -7% | -20% | .
CC1=CC[C@@H](COc2ccccc2)O[C@@]2(C1)C(=O)N(Cc1ccccc1C(F)(F)F)c1ccccc12 | . | . | . | . | 1%[14.2 µM]
CCN(CCCn1c(SCC#N)nc2ccccc2c1=O)c1ccccc1 | ? | ? | . | . | 9.2µM*
C[C@@H]1CN(C2CCN(S(=O)(=O)Cc3ccccc3)CC2)C[C@H](C)O1 | . | . | . | . | 0%
CCOC(=O)C(C)Sc1nc2c([nH]c3ccccc32)c(=O)n1C (stereo unspecified) | ? | 10µM* | 0% | -8% | -26%
CCOc1ccc2nc(N3CCCC(C(=O)NCCCN4C(C)CCCC4C)C3)sc2c1 (stereo unspecified) | 16%[46.1 µM] | 2.5µM* | i | -26% | ?
CC(/C=N/NC(=O)c1cc(-c2ccncc2)nc2ccccc12)=C\c1ccco1 | -49%[14.3 µM] | . | ? | ? | 2.9µM*
CCN(CC)CCCn1c2c(c(SCC(=O)Nc3ccc(OC(F)(F)F)cc3)nc1=O)CCC2 | ? | 10µM* | -19% | ? | ?
Cc1ccc(Cl)cc1N1CCN(C(=O)CSc2nnc3n2C(C)(C)Cc2ccccc2-3)CC1 | ? | ? | . | . | 12µM*
CCOc1ccc(C(=O)Nc2cc(C)on2)cc1 | ? | -3% | . | . | ?
Cc1ccccc1C(=O)Oc1cccc(Nc2ncnc3ccccc23)c1 | 10µM* | ? | ? | ? | 11µM*
CCCN(CCC)C(=O)CSc1nc2n[nH]c(C)c2c(=N)n1-c1ccc(OCC)cc1 | 11µM* | ? | . | ? | ?
Cc1cc(C=C2C(=O)c3ccccc3C2=O)c(C)n1-c1ccc(C(=O)O)cc1 | ? | 8% | -10% | 3% | ?
Cc1ccc(C(=O)[C@H]2[C@H](c3cccs3)NC(=O)N[C@]2(O)C(F)(F)F)cc1 | . | . | . | . | -26%
Cc1oc(-c2ccccc2NC(=O)C2CCCO2)nc1CNC(=O)c1cc(Cl)ccc1F (stereo unspecified) | . | . | -10% | -3% | .
CC(C)[C@H](CO)Nc1nc(Nc2ccc(Cl)c(C(=O)O)c2)c2ncn(C(C)C)c2n1 | . | 18% | i | -10% | .
O=C(N/N=C/c1cccnc1)c1cc(-c2ccccc2)nc2ccccc12 | -20%[46.1 µM] | -7% | -12% | 3% | 4µM*
O=C(/C=C/c1ccccc1Br)c1ccc2c(c1)OCO2 | ? | 7% | i | -14% | 13%[46.1 µM]
COc1nc(C)ccc1-c1noc(-c2ccccn2)n1 | 8.2µM* | 6% | . | . | ?
CC(C)(C)OC(=O)N1CCC(c2c(C(=O)N3CCN(C(=O)c4ccco4)CC3)cnn2-c2cccc(F)c2)CC1 | 23%[46.1 µM] | . | -10% | -1% | .
Cc1ccc(OCCNC(=O)CNC(=O)c2ccc(C)cc2)cc1 | 2%[46.1 µM] | 10% | i | -14% | -2%[46.1 µM]
O=C(NNC(=O)c1cc(-c2ccccc2)nc2ccccc12)Nc1cccc(Cl)c1 | -15% | ? | ? | -30% | ?
COc1cc(OC)c(OC)cc1C=O | . | 11% | i | -6% | .
CCCCCCCCNc1ccc(/C=C/c2ccnc3ccccc23)cc1 | . | . | -14% | -9% | .
COc1cc(OC)c(OC)cc1CN(C)C(c1ccccc1)c1nnnn1-c1ccccc1C (stereo unspecified) | ? | 13µM* | . | -32% | ?
SMILES | LASV entry inh | HCV inhibitor | Vaccinia mCherry | Vaccinia Venus | MARV entry inh
Cc1c(Cl)ccc2c(C(=O)NCCCn3nccc3C)cc(-c3ccccn3)nc12 | -17% | -17% | -27% | -25% | -21%
CCOC(=O)c1ccc(NC(=O)C2CCCN(c3ccc(Sc4ccc(C)cc4)nn3)C2)cc1 (stereo unspecified) | 6.3µM* | . | -20% | -19% | ?
CCn1cc(C(=O)NCc2ccc(C)cc2)c(=O)c2cc(S(=O)(=O)N3CCCCCC3)ccc21 | 6.3µM* | . | ? | -22% | .
CN(C(=O)c1cnn(-c2ncc3c(n2)-c2ccccc2CCC3)c1C1CC1)C1CCOC1 (stereo unspecified) | . | . | -18% | -17% | .
NC(=S)NN=C1c2ccccc2-c2ccccc21 | . | 6.3µM* | . | . | .
COC(=O)[C@H](Cc1ccc(O)cc1)NC(=O)Cn1cnc2c(SC)nc(N)nc21 | . | 46% | -11% | 0% | .
COC(=O)c1cn([C@@H]2C[C@@H](C(=O)N3CCCCCC3)N(Cc3cc4ccccc4s3)C2)nn1 | . | . | -7% | -8% | .
Cc1ccc(C)n1-n1cnc2sc(-c3ccccc3)cc2c1=O | -28% | 22µM* | i | -14% | -2%
Cc1oc(-c2ccccc2NC(=O)c2ccccn2)nc1CNC(=O)c1ccc(Oc2ccccc2)o1 | . | . | -11% | -6% | .
N#C/C(=C\c1cccc(NC(=O)c2ccccc2Cl)c1)C(=O)NCCc1ccccc1 | ? | ? | -25% | -5% | 11µM*
CCOC(=O)CSc1nnc(-c2ccccc2NC(=O)c2ccccc2)o1 | 9% | 15% | -5% | 2% | 3%
Cc1cccc(NC(c2ccccc2F)c2ccc3ccc(C)nc3c2O)n1 (stereo unspecified) | 15%[46.1 µM] | . | ? | -25% | .
CCOc1ccc(NC(=S)N(CCc2c(C)[nH]c3ccc(C)cc23)Cc2ccncc2)cc1 | -9% | ? | -7% | -15% | 2.3µM*
CN1C2CCC1CC(OC(=O)c1cc(Cl)cc(Cl)c1)C2 (stereo unspecified) | ? | 14µM* | . | -14% | 7.1µM*
Cc1ccc(C(=O)Nc2ccc(S(=O)(=O)N3CCC(c4nc5ccccc5s4)CC3)cc2)cc1 | 24%[46.1 µM] | . | ? | ? | -5%[46.1 µM]
Cc1ccc(-c2cc(C(=O)NCCCN3CCCC3)c3ccccc3n2)cc1C | ? | 22µM* | i | -21% | 11µM*
Cc1nc2ccc(NC(=O)c3cccs3)cc2c(=O)n1Cc1ccc(Cl)cc1 | ? | ? | 11µM* | ? | ?
COc1ccc(NC(=O)N(C2CCCCC2)C2CCN(C(C)C)CC2)c(OC)c1 | -14% | 3.5µM* | -16% | -3% | ?
CCCCn1c(C)cc2c(c1=O)[C@H]1O[C@](CCCC)(Cc3cc(C#N)ccc31)O2 | ? | . | . | . | -18%[14.2 µM]
